Values without a mark were called inactive. Where a call stands in place of a potency, no number is given. For some assays here: Potency and affinity values are given separately. Activity calls are given as the source filed them. Unless noted, the rule behind the calls is not given here.
Key:
[1] = antimalarial activity against Dd2 strain (AID 2302;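 active = growth inhibition above 50% at the single 2 µM test dose, taken to imply half-maximal potency below 2 µM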); details: P. falciparum Dd2 in RBCs, LDH growth readout, 72 h; at 2 µM; stronger effect = higher value
[2] = HepG2 cytotoxicity, primary screen, cytotoxicity control for P. falciparum antimalarial project, cell-based, ATP luminescence (AID 2303;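 active = inhibition above 50%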); details: HepG2 viability, 24-48 h, at 10 µM, stronger effect = higher value
[3] = target: L-lactate dehydrogenase (Plasmodium falciparum (isolate CDC / Honduras)) (UniProt Q27743); test: PfLDH activity inhibition – cell lysate, 3D7 strain, counter-screen for P. falciparum growth inhibition project (AID 2304); details: P. falciparum 3D7 crude extract, LDH APAD/NBT absorbance; at 2 µM; stronger effect = higher value
Sequence of L-lactate dehydrogenase (Plasmodium falciparum (isolate CDC / Honduras)) (Q27743 whole entry, looked up): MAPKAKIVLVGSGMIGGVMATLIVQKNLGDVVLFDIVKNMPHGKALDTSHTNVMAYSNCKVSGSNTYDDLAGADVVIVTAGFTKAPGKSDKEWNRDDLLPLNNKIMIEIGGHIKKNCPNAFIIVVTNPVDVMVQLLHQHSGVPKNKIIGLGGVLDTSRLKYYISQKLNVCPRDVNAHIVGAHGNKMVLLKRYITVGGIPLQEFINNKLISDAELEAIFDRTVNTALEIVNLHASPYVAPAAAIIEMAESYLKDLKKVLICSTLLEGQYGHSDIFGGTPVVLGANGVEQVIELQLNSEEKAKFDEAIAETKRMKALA

[4] = inhibition of 3D7 malaria parasite growth – strain 3D7 (AID 2306); details: P. falciparum 3D7 erythrocytic growth, LDH absorbance, 72 h; at 2 µM; stronger effect = higher value
[5] = target: Calcium-dependent protein kinase 1 (Plasmodium falciparum (isolate 3D7)) (UniProt P62344); test: PfCDPK1 kinase inhibitors, biochemical, TCAMS library (AID 1159585; cut-off not given, nearly all actives have IC50 up to about 0.98 µM;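 note: inhibitors leave more ATP so luminescence rises with inhibition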); details: recombinant PfCDPK1, Kinase-Glo ATP depletion luminescence
Sequence of Calcium-dependent protein kinase 1 (Plasmodium falciparum (isolate 3D7)) (P62344 whole entry, looked up): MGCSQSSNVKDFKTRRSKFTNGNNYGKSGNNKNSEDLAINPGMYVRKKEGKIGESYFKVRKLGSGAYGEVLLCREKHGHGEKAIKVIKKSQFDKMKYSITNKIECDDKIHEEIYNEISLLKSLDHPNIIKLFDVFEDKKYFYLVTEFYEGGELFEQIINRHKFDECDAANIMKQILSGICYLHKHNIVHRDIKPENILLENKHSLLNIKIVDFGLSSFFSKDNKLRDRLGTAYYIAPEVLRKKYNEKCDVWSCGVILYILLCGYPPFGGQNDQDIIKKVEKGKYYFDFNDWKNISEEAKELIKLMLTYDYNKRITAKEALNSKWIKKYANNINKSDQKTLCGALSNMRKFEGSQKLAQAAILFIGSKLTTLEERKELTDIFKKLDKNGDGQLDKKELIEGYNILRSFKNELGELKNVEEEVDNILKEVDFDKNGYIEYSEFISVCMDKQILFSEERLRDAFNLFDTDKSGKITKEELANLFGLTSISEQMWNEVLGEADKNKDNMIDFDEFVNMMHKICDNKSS

[6] = target: Plasmodium falciparum protein kinase 6 (PK6, PF3D7_1337100) (UniProt Q8IDW1); test: PfPK6 kinase inhibitors, biochemical, TCAMS library (AID 1159586); details: recombinant PfPK6, Kinase-Glo ATP depletion luminescence
Sequence of Plasmodium falciparum protein kinase 6 (PK6, PF3D7_1337100) (Q8IDW1 1-305): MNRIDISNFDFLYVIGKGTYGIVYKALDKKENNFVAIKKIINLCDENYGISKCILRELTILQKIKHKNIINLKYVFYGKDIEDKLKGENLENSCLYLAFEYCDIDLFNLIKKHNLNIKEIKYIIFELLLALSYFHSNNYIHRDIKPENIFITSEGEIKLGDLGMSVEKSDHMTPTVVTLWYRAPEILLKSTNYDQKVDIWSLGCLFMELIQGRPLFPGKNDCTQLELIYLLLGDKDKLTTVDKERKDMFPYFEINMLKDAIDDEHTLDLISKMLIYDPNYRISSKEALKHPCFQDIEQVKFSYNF

[7] = target: Protein kinase 7 (PK7), Plasmodium falciparum 3D7 (PF3D7_0213400) (UniProt Q7YTF7); test: inhibition of Plasmodium PK7 catalytic activity – biochemical, TCAMS antimalarial set, Kinase-Glo luminescence (AID 1159587); details: recombinant PfPK7, Kinase-Glo ATP depletion luminescence
Sequence of Protein kinase 7 (PK7), Plasmodium falciparum 3D7 (PF3D7_0213400) (Q7YTF7 1-343): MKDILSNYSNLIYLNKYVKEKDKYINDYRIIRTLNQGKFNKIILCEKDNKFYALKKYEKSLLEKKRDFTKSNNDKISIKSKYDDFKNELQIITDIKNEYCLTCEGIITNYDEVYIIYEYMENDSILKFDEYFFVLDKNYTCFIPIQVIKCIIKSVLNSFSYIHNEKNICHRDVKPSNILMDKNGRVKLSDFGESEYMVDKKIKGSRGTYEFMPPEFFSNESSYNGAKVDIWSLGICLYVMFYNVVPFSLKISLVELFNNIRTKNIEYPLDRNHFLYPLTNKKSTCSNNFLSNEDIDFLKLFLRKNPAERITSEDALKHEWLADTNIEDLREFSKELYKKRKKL

[8] = target: Calcium-dependent protein kinase 4 (Plasmodium falciparum (isolate 3D7)) (UniProt Q8IBS5); test: PfCDPK4 kinase inhibitors, biochemical, TCAMS library (AID 1159588; cut-off not given, nearly all actives have IC50 up to about 0.91 µM); details: recombinant PfCDPK4, Kinase-Glo ATP depletion luminescence
Sequence of Calcium-dependent protein kinase 4 (Plasmodium falciparum (isolate 3D7)) (Q8IBS5 whole entry, looked up): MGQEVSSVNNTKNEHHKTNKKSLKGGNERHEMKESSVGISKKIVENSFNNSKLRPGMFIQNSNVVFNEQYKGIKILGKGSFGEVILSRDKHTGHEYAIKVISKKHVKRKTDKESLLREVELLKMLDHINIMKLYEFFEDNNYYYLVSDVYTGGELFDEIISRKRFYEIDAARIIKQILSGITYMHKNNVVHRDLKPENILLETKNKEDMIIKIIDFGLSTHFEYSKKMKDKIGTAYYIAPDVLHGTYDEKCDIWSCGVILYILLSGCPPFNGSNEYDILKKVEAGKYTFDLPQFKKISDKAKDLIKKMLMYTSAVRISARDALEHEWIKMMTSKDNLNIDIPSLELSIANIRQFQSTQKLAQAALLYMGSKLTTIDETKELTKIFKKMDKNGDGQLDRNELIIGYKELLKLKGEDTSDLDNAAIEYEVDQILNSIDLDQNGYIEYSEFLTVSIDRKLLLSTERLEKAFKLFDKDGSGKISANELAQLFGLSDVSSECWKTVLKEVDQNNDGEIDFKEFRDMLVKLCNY

| SMILES | growth inhibition [1] | inhibition [2] | inhibition [3] [%] | growth inhibition [4] | outcome [5] | outcome [6] | outcome [7] | outcome [8] |
| --- | --- | --- | --- | --- | --- | --- | --- | --- |
| CC(C)CC(=O)Nc1cc(=O)[nH]c2nc(-c3ccccc3)nn12 | 85% (active) | -6% | -6 | 89% (active) | inactive | inactive | inactive | inactive |
| CCc1ccc(N2C(N)=NC(N)=NC2(C)C)cc1 | -1% | 51% (active) | -2 | 94% (active) | inactive | inactive | inactive | inactive |
| CCn1c(-c2ccccc2)cc2nnc3ccccc3c21 | 87% (active) | 34% | 5 | 92% (active) | inactive | inactive | inactive | inactive |
| c1ccc2[nH]c(-c3ccc(-c4ccc(CN5CCN(c6ccncc6)CC5)cc4)s3)nc2c1 | 100% (active) | 25% | -5 | 101% (active) | inactive | inactive | inactive | inactive |
| Brc1cc(Br)c2c(c1)C(NCCCNc1nc3ncccc3[nH]1)CCN2 (stereo unspecified) | 83% (active) | 5% | 1 | 99% (active) | inactive | inactive | inactive | inactive |
| O=C(NC1CCC(N2CCCC(OCc3ccccc3)C2)CC1)c1cc2ccccc2[nH]1 (stereo unspecified) | 11% | 38% | -1 | 94% (active) | inactive | inactive | inactive | inactive |
| O=c1cc(NCCCCNCc2cccc(Br)c2)[nH]c2ccccc12 | 19% | -1% | 0 | 98% (active) | inactive | inactive | inactive | inactive |
| COc1ccc(-c2cccc(NC(=O)c3cccc(C#N)c3)c2)cc1CN1CCNCC1 | 15% | 27% | 0 | 101% (active) | inactive | inactive | inactive | inactive |
| CN=C(Nc1c(Cl)cccc1Cl)N(C)C | 1% | -12% | -1 | 98% (active) | inactive | inactive | inactive | inactive |
| CCc1cc2c(O)c([N+](=O)[O-])c(=O)oc2cc1OCCCCCOc1cc2oc(=O)c([N+](=O)[O-])c(O)c2cc1CC | 0% | 11% | -1 | 99% (active) | inactive | inactive | inactive | inactive |
| O=S(=O)(Nc1cccc(CCN2CCC(N3CCCCC3)CC2)c1)c1ccc(Cl)cc1 | 23% | 18% | -1 | 94% (active) | inactive | inactive | inactive | inactive |
| CN(C)c1ccc(C=Cc2nc(=O)c3ccccc3o2)cc1 | 97% (active) | 6% | 0 | 96% (active) | inactive | inactive | inactive | inactive |
| CCn1c(Cc2ccccc2)nnc1SCC(=O)N1c2ccccc2Sc2ccccc21 | 96% (active) | -8% | -1 | 99% (active) | inactive | inactive | inactive | inactive |
| CCOc1ccc(C(C)NC(=O)Nc2ccccc2)cc1OCC (stereo unspecified) | 95% (active) | 14% | 1 | 96% (active) | inactive | inactive | inactive | inactive |
| Cc1cc(NC(=O)c2ccco2)ccc1OC1CCN(Cc2ccccc2)CC1 | 95% (active) | 3% | -9 | 93% (active) | inactive | inactive | inactive | inactive |
| CCC(C)(C)c1ccc(Oc2ccc(NC(=O)Nc3ccc(Cl)c(Cl)c3)cc2)cc1 | 97% (active) | 13% | -1 | 98% (active) | inactive | inactive | inactive | inactive |
| COc1cc(C(=O)Nc2cccc(-c3cn4ccc(C)cc4n3)c2)cc(OC)c1OC | 83% (active) | -1% | 1 | 97% (active) | inactive | inactive | inactive | inactive |
| CN1CCN(c2ccnc3ccc(NC(=O)Nc4ccc(-c5ccncc5)c(C#N)c4)cc23)CC1 | 99% (active) | 32% | -3 | 101% (active) | inactive | inactive | inactive | inactive |
| NCC1CCCN1Cc1ccc(-c2ccc(-c3nc4ccc(C(F)(F)F)cc4[nH]3)cc2)cc1 (stereo unspecified) | 98% (active) | 35% | 3 | 101% (active) | inactive | inactive | inactive | inactive |

| SMILES | growth inhibition [1] | inhibition [2] | inhibition [3] [%] | growth inhibition [4] | outcome [5] | outcome [6] | outcome [7] | outcome [8] |
| --- | --- | --- | --- | --- | --- | --- | --- | --- |
| CC(CN1CCN(C)CC1)C(=O)Nc1ccc(-c2ccc(-c3nc4ccc(C(F)(F)F)cc4[nH]3)cc2)cc1 (stereo unspecified) | 100% (active) | 19% | -8 | 101% (active) | inactive | inactive | inactive | inactive |
| O=c1c2ccccc2[nH]c2nc3ccccc3c(Nc3ccccc3)c12 | 97% (active) | 8% | 6 | 98% (active) | inactive | inactive | inactive | inactive |
| O=C(Nc1cc(Cl)cc(Cl)c1)N[C@H]1CCN(CCCCCNC(=O)[C@@H]2C[C@H]2c2ccc(Cl)c(Cl)c2)C1 | -3% | 49% | 3 | 99% (active) | inactive | inactive | inactive | inactive |
| Cc1ccc(-c2cc(C(=O)Nc3ccc(S(=O)(=O)N4CCCC(C)C4)cc3)[nH]n2)c(O)c1 (stereo unspecified) | 99% (active) | 32% | -4 | 102% (active) | inactive | inactive | inactive | inactive |
| CCOc1ccc(-c2nonc2NC(=O)CC(C)C)cc1OCC | 37% | -1% | 6 | 92% (active) | inactive | inactive | inactive | inactive |
| Cc1nc(N)nc(N)c1CCCOc1ccccc1Cl | 5% | 40% | -1 | 98% (active) | inactive | inactive | inactive | inactive |
| CC(=O)Nc1ncc(C(=O)Nc2cccc(-c3ccc(-c4nc5ccccc5[nH]4)cc3)c2)s1 | 66% (active) | 12% | -9 | 101% (active) | inactive | inactive | inactive | inactive |
| O=C(NC1CCN(c2ccc(F)cc2[N+](=O)[O-])CC1)c1cccs1 | 91% (active) | -9% | -1 | 90% (active) | inactive | inactive | inactive | inactive |
| CCN1CCC(N(Cc2ccc(-c3ccc(Cl)cc3)cc2)C(=O)Cn2c(CCc3cccc(F)c3F)cc(=O)c3ccccc32)CC1 | 95% (active) | 100% (active) | -7 | 99% (active) | inactive | inactive | inactive | inactive |
| COc1cccc(-c2ccc3c(-c4ccc(F)cc4)cnc(N)c3c2)c1 | 70% (active) | 27% | -2 | 100% (active) | inactive | inactive | inactive | inactive |
| CCCC1(NC[C@@H](O)[C@H](Cc2ccccc2)NC(=O)c2cc(NCC)cc(N3CCCCS3(=O)=O)c2)CCCC1 | 97% (active) | -1% | -5 | 101% (active) | inactive | inactive | inactive | inactive |
| O=[N+]([O-])c1cccc(Nc2cncc(-c3ccc(CO)cc3)c2)c1 | 96% (active) | 16% | -5 | 85% (active) | inactive | inactive | inactive | inactive |
| COc1ccc(C(=O)CCC(=O)N(CCC2CCCN2C)Cc2ccc(-c3ccc(CNCCc4ccc(S(C)(=O)=O)cc4)cn3)cc2)cc1F (stereo unspecified) | 45% | 13% | -2 | 93% (active) | inactive | inactive | inactive | inactive |
| Cc1cccc2[nH]c(-c3ccc(-c4ccc(NC(=O)Nc5cccc(C#N)c5)cc4)s3)nc12 | 100% (active) | 33% | -6 | 101% (active) | inactive | inactive | inactive | inactive |
| COc1ccc(OC)c(-c2ccc(O)c(CNCC(C)c3ccccc3)c2)c1 (stereo unspecified) | 96% (active) | 26% | -2 | 98% (active) | inactive | inactive | inactive | inactive |
| Cn1ncc2ccc(Nc3nccc(-c4ccc5c(c4)c(N)nn5C)n3)cc21 | 96% (active) | 48% | -2 | 99% (active) | inactive | inactive | inactive | inactive |
| NC1CCN(c2nc(NCCc3ccc(O)cc3)nc(NCc3ccccc3-c3ccc(C(F)(F)F)cc3)n2)CC1 | 72% (active) | 18% | 1 | 100% (active) | inactive | inactive | inactive | inactive |
| CCc1nnc2sc(-c3cccc(NC(=O)c4ccc(C)c([N+](=O)[O-])c4)c3)nn12 | 46% | 10% | 4 | 82% (active) | inactive | inactive | inactive | inactive |

Reference: PubChem BioAssay
